Measured values as given in PubChem BioAssay AID2314 (National Center for Advancing Translational Sciences (NCATS), 2010).
Among all 300,000 compounds or so, about 37,000 (12%) were called active. This is one part of a sample in which actives are shown more often than they occur. Cut-off read from the data, not from the text of the source: active = max response mostly above about 13% (no sharp cut-off); inactive = mostly below about 14%.

Assay: Cycloheximide Counterscreen for Small Molecule Inhibitors of Shiga Toxin; note: read at 38.3 µM for the half of the compounds with a filed dose; 0% is about no effect
Details: cell reporter, cycloheximide protein synthesis inhibition counterscreen; hits give high values

SMILES	max response
CCCc1nnc(NC(=O)CCC(=O)N2CCN(S(=O)(=O)c3ccc(OC)cc3)CC2)s1	-3.02% (inactive)
COc1ccc(CCNC(=O)CCCCCNC(=O)N2CCn3c2nc2ccccc23)cc1OC	-1.5% (inactive)
Cc1cccc(C2C3=C(CCCC3=O)N=C3c4ccccc4C(=O)C32)c1 (stereo not drawn)	-3.21% (inactive)
O=C(Oc1ccc(-c2nc(-c3ccccn3)no2)cc1)c1ccccc1	31% (active)
COc1ccccc1CC(=O)Nc1ccc(S(=O)(=O)N2CCCC2)cc1	-4.23% (inactive)
CCOC(=O)c1sc(C)c2c1NC(C)(c1cccc3ccccc13)NC2=O (stereo not drawn)	0.788% (inactive)
COc1ccc(N2C(=O)CC(Sc3n[nH]c(-c4ccc(C)cc4)n3)C2=O)cc1 (stereo not drawn)	-1.55% (inactive)
O=S(=O)(Nc1ccccn1)c1cccc(S(=O)(=O)c2ccc(Cl)cc2)c1	1.04% (inactive)
CCCc1cc(=O)[nH]c(SCC(=O)Nc2sc3c(c2C#N)CCCC3)n1	-1.28% (inactive)
N=C1/C(=C/c2cccn2-c2cccc([N+](=O)[O-])c2)C(=O)N=C2SC=CN12	-2.19% (inactive)
CCn1ccnc1CN(C)C(=O)c1cc(COc2ccc(-n3cncn3)cc2)on1	-1.13% (inactive)
COc1ccccc1CN1CCN(Cc2cc(OC)c(OC)cc2OC)CC1	3.57% (inactive)
COc1ccc(OC)c(C(O)c2nc3ccccc3n2C)c1 (stereo not drawn)	-2.03% (inactive)
COC(=O)c1ccc(NC(=O)c2cc3c(CO)cnc(C)c3oc2=Nc2cccc(C(N)=O)c2)cc1	-3.69% (inactive)
COc1cccc(N(C(=O)CNC(=O)c2ccco2)C(C(=O)NC2CCCCC2)c2cccnc2)c1 (stereo not drawn)	-2.98% (inactive)
Cc1cccc(OCc2ccc(C(=O)Nc3ccc(F)cc3)cc2)c1	-3.2% (inactive)
COc1cccc(C(=O)NC(=O)Nc2nc(C)cc(C(F)(F)F)n2)c1	-1.67% (inactive)
O=C(Nc1nc(-c2ccc3c(c2)OCO3)cs1)c1ccncc1	21% (active)
CC(C)(C)c1ccc(CN2C(=O)c3ccccc3S2(=O)=O)cc1	17.5% (active)
CC(OC(=O)CN1C(=O)COc2ccccc21)C(=O)NCc1ccc(F)cc1 (stereo not drawn)	-2.2% (inactive)

SMILES	max response
COc1ccc(/C=C2\SC(=N)N(c3ccc(F)cc3)C2=O)cc1	-4.26% (inactive)
c1ccc2cc3[nH]c(CN4CCCCC4)nc3cc2c1	31.1% (inactive)
O=S(=O)(c1ccc(Br)cc1)c1nc(-c2ccccc2)oc1N1CCOCC1	4.42% (inactive)
O=C(OCc1ccc([N+](=O)[O-])cc1)C1CC(=O)N(Cc2ccccc2Cl)C1 (stereo not drawn)	5.26% (inactive)
O=C(NC1CCN(S(=O)(=O)c2ccc(F)cc2)CC1)c1ccccc1	-0.862% (inactive)
Cc1ccccc1NC(=O)CCNS(=O)(=O)c1ccc2[nH]c(=O)oc2c1	-2.26% (inactive)
CN(C)CCNc1ccc(-c2n[nH]c(=O)c3ccccc23)cc1[N+](=O)[O-]	-2.5% (inactive)
CCOc1cc2[nH]c(=S)n(Cc3ccc(C(=O)N4CCN(C)CC4)cc3)c(=O)c2cc1OCC	-1.74% (inactive)
COc1ccc2nc(Nc3nc(-c4cc5ccccc5oc4=O)cs3)sc2c1	13.6% (active)
O=P(O)(CN1CCCCCC1)C1Cc2ccccc2C1	-0.763% (inactive)
CC(C)Cc1nnc(NC(=O)CCc2ccccc2)s1	-1.48% (inactive)
CC(C)c1cc(C(N)=O)c(NC(=O)c2cccc(COc3ccc(Br)cc3)c2)s1	142% (active)
O=C(Nc1ccc(F)cc1)c1ccc(S(=O)(=O)NCc2cccnc2)cc1	13% (inactive)
Cc1cc(C)c(S(=O)(=O)Nc2c(C)n(C)n(-c3ccccc3)c2=O)cc1[N+](=O)[O-]	-2.16% (inactive)
Cc1ccc(-c2csc(-c3c[nH]c4ccccc34)n2)cc1	52.5% (active)
COc1ccc(-c2csc3ncnc(N4CCN(S(=O)(=O)c5ccccc5C#N)CC4)c23)cc1	-2.23% (inactive)
Cc1ccc(C(=O)N/C(=C/c2cccnc2)C(=O)O)cc1	-0.563% (inactive)
C=CCN(c1ccc(C(=O)Nc2cc(C)cc(C)c2)cc1)S(C)(=O)=O	12.7% (active)
O=C(Nc1cccnc1)c1cc(Cl)ccc1Cl	1.75% (inactive)
COc1ccc(C(CC(=O)c2ccccc2)S(=O)(=O)c2ccccc2)cc1 (stereo not drawn)	30% (active)

SMILES	max response
CN1CCN(/N=C2/C(=O)Nc3ccc([N+](=O)[O-])cc32)CC1	9.26% (inactive)
CS(=O)(=O)N(Cc1ccccc1)c1ccc(C(=O)NN=C2CCCCCC2)cc1	0.492% (inactive)
CC(=O)Nc1cc2ccc(OC(C)=O)cc2oc1=O	-3.66% (inactive)
O=S(O)S(=O)(=O)O	-2.81% (inactive)
O=C(NCc1cccnc1)Nc1ccccc1F	6.78% (inactive)
C/C(=N\N(C)C)c1ccc(OCCOc2ccc([N+](=O)[O-])cc2)cc1	10.2% (inactive)
Cc1ccc(NC(=S)NCCc2ccc(Cl)cc2)c(C)c1	13.7% (active)
CC(=O)Nc1ccc(S(=O)(=O)Nc2nccc(/C=C/c3ccccc3F)n2)cc1	-1.75% (inactive)
CC(=O)Oc1cccc(N2C(=O)CC(Nc3ccc(N4CCOCC4)cc3)C2=O)c1 (stereo not drawn)	49% (active)
Cc1ccc(-c2noc(CN3CCN(Cc4ccccc4)CC3)n2)cc1	9.63% (inactive)
O=C(NCCc1ccco1)c1nn(Cc2ccccc2)c(=O)c2ccccc12	11.7% (active)
COc1ccc2c(c1OC)C(=O)OC2c1c(O)nc(SC)n(-c2ccccc2)c1=O (stereo not drawn)	-1.46% (inactive)
CC(=O)OC(C(=O)NCCc1ccccc1)c1cccnc1 (stereo not drawn)	-0.715% (inactive)
O=C(CNC(=O)c1ccc(Br)o1)NCC1CCCO1 (stereo not drawn)	-2.05% (inactive)
CCOc1cc(NC(=S)NCCCN(C)C)c(OCC)cc1NC(=O)C1CC1	-1% (inactive)
CC(C)(C)c1ccc(NC(=O)NCc2ccco2)cc1	47.3% (active)
COCCCNC(=S)NC(=O)c1ccccc1	36.8% (active)
Cc1nc(N2CCN(c3ccccn3)CC2)c2c(C)c(C(=O)Nc3ccc(F)c(Cl)c3)sc2n1	-3.16% (inactive)
